RORgamma inh: inhibitors of mouse ROR gamma transcriptional activity | hit rate 5.4% among 310,000 | P51450 | Drosophila S2 Gal4-RORgamma UAS-luciferase reporter, 20 h | Potency, µM (doses to about 53.6 µM), actives largely listed as inhibitors; note: nearly all actives have a fitted effect of over 60% in size
Target sequence (P51450 whole entry, looked up, the tested form may be a part): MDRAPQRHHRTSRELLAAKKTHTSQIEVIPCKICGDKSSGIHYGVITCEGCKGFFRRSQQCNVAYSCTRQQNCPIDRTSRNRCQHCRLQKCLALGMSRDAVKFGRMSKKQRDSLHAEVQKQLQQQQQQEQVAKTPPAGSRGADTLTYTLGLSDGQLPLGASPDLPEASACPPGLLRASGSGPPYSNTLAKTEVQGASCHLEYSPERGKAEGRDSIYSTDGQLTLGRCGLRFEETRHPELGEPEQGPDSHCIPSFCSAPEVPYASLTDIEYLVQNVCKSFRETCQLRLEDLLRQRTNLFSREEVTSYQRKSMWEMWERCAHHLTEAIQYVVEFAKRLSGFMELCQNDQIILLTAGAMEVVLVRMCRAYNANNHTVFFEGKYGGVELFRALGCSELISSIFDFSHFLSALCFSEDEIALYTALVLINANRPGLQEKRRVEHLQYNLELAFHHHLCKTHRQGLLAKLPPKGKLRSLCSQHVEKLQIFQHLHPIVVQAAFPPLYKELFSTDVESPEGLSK
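Drosophila Schneider cells stably carrying a metallothionein-driven Gal4 DBD–ROR gamma fusion and a UAS-Photinus luciferase reporter were exposed to compound for 1 hr, then induced with copper sulfate (700 uM final) for 20 hr at ambient temperature before luminescence reading.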
Gal4-VP16 FLuc: Gal4-VP16 reporter inhibition counter-screen; hit rate 3.5% among 310,000; AID 2546; Potency, µM (series often up to 53.6 µM), actives largely listed as inhibitors; Drosophila S2 Gal4-VP16 UAS-luciferase, luminescence, 20 h;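 note: Gal4-VP16 expression switched on by copper sulfate through the metallothionein promoter; nearly all actives have a fitted effect of over 50% in size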
TDP1 cell noCPT: qHTS for Inhibitors of human tyrosyl-DNA phosphodiesterase 1 (TDP1): qHTS in cells in absence of CPT. DT40 Tdp1-/- hTDP1 cells, no CPT, ATP luminescence, 48 h. Potency, µM (titrated, usually from 46.2 µM), usual class: inhibitors. hit rate 15% among 420,000. AID 686978, 2013; note: nearly all actives have a fitted effect of over 55% in size
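Readout: luminescence from CellTiter-Glo after 30 min in the dark at RT. Cells: DT40 Tdp1-/- with stable hTDP1, 400/well. Exposure: compounds alone, ≥48 hr, 37 °C.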
IL1B secr inh: blocks inflammasome-driven IL-1 beta release; THP-1 LPS/ATP IL-1B secretion, AlphaLISA, 16 h; hits give low values; AID 743279; activity change, % at 57.5 µM; hit rate 4.7% among 360,000; in the data active = activity change below about -50%; inconclusive = mostly about -30% to -49%
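Secreted IL-1B measured by AlphaLISA bead assay after 16 h compound exposure of THP-1 cells; compounds (final up to 57.5 uM) added 1 h before LPS (250 ng/mL) and ATP (1.25 mM) stimulation; lower signal means less secretion.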
LDHA inh: blocks human lactate dehydrogenase A. P00338. purified LDHA, NADH/diaphorase-resazurin fluorescence; hits give low values. activity change, % (values are at about 110 or 230 µM). hit rate 0.15% among 480,000; in the data active = activity change below about -30%; inconclusive = mostly about -25% to -30%
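Enzyme activity of human lactate dehydrogenase 5 (2 nM; 0.06 mM NADH, 0.2 mM pyruvate, 5 min, RT) is measured via a resazurin/diaphorase fluorescence readout of residual NADH.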
DT40 TDP1 CPT: DT40-hTDP1 cell growth loss with CPT | hit rate 12% among 420,000 | chicken DT40 Tdp1-/-;hTDP1 cells + 20 nM CPT, ATP luminescence, 48 h | AID 686979 | Potency, µM (titrated, usually from 46.2 µM), most hits filed as inhibitors; note: nearly all actives have a fitted effect of over 55% in size
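Chicken DT40 Tdp1-/- cells complemented with human TDP1, 400 cells/well, exposed to compounds plus 20 nM camptothecin for at least 48 h at 37 C; viability read as ATP content by CellTiter-Glo luminescence.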
Numbers stand for hits; n = inactive; u = inconclusive; x = no result shown; [ ] = dose if it differs, or a comment. Rows were chosen to be rich in hits. Some 18% of all compounds tested hit in one or more screens of this group. Unless noted, calls come from the whole dose curve; as a rule, active = well fitted curve in the direction sought with a large enough effect; inconclusive = small, poorly fitted or top-dose-only effect, or another doubt; inactive = no such curve, though single readings can be large; an effect the other way counts as inactive or inconclusive.

SMILES	RORgamma inh	Gal4-VP16 FLuc	TDP1 cell noCPT	IL1B secr inh	LDHA inh	DT40 TDP1 CPT
CCOc1ccc(NC(=S)Nc2cc(C)[nH]n2)cc1	3.2µM	7.1µM	n	n	n	n
COc1cc(NC(=O)c2cccc(C)c2)c(OC)cc1NC(=O)CN1CCOCC1	n	n	18.4µM	u	n	u
CCN(CC)S(=O)(=O)c1cc(NC(=O)COC(=O)c2c(C)noc2C)ccc1C	x	x	n	-50	n	u
Cc1ccc(N2C(=O)N3[C@H](c4ccc(Br)cc4)[C@@H]4C(=O)N(C(C)(C)C)C(=O)[C@@H]4[C@]3(C)C2=O)cc1	n	n	n	n	n	u
CCN(CC)c1ccc(/C=C2\CCC(/C=C(/C#N)C(=O)Nc3ccccc3F)=C2N2CCOCC2)cc1	x	x	2.3µM	n	n	2.1µM
CC(C(=O)N(C)CC(=O)Nc1ccccc1C(F)(F)F)N1CCN(Cc2ccc(Cl)cc2)CC1 (configuration not stated)	x	x	x	x	n	x
CCC(C(=O)NC1CCCC1)n1c(-c2ccccn2)nc2ccccc21 (configuration not stated)	x	x	8.2µM	n	n	7.3µM
CCN1CCN(c2nc3c(c(=O)[nH]c(=O)n3C)n2CCSc2nc3ccccc3o2)CC1	x	x	x	x	n	x
COc1ccccc1CN1CCN(C(=O)c2ccncc2)CC1	n	n	n	n	-30	n
CC1(c2ccc(Cl)cc2)NC(=O)N(CC(=O)N2CCc3ccccc32)C1=O (configuration not stated)	x	x	u	n	n	25.9µM
Cc1ccc(NC(=O)Cc2nc(-c3cc(C)n(-c4cc(C)on4)c3C)cs2)c(C)c1	x	x	x	x	n	x
COc1ccc(S(=O)(=O)N(C)C)cc1NC(=O)c1n[nH]c(=O)c2ccccc12	x	x	x	x	n	x
Cn1c(SCC(=O)NCc2ccc(F)cc2)nc2ccccc21	n	n	n	n	n	n
CCOC(=O)c1cc2c(=O)n3ccccc3nc2n(C)c1=NC(=O)c1cc2ccccc2o1	x	x	n	x	n	n
Cc1nccc2[nH]c(=O)c(C(=O)NC3CCCCC3C)cc12 (configuration not stated)	n	n	16.4µM	n	n	u
COc1ccc(C(=O)CC(=O)c2ccc(F)cc2)cc1	x	x	u	-53	n	n
O=C(NCc1ccccc1)Nc1c(NC2CCCCC2)c2ccccc2oc1=O	x	x	x	x	n	x
CC1=C(C(=O)Nc2cccnc2)C(c2ccc(Cl)cc2)n2nc(-c3ccccc3)nc2N1 (configuration not stated)	x	x	u	x	n	16µM
Cc1ccc(-c2c(C(=O)O)sc3c2cnc2ccc(C)cc23)cc1	x	x	x	x	n	x
CCNC(=O)c1c(NC(=O)Cc2coc3cc(C)cc(C)c23)sc2c1CCCC2	x	x	n	x	n	n
Cc1cc2cc(CCNC(=O)C(C)C)c(=O)[nH]c2cc1C	x	x	n	n	n	n
COc1ccc(OC)c2c(C)cc(N3CCCCCC3)nc12	n	n	9.2µM	n	n	u
COc1ccc(-c2c(C)oc3cc(OC(=O)c4ccccc4)ccc3c2=O)cc1	x	x	x	x	n	x
O=c1cnnc(N/N=C/c2ccccn2)[nH]1	n	n	3.3µM	n	n	4.6µM
CC1=NN(Cc2ccccc2)C(=O)/C1=C\c1ccc(N(C)C)cc1	u	u	u	n	n	13µM
SMILES	RORgamma inh	Gal4-VP16 FLuc	TDP1 cell noCPT	IL1B secr inh	LDHA inh	DT40 TDP1 CPT
COc1ccc(C2c3ccc4ccccc4c3Oc3ncn(CCCN(C)C)c(=N)c32)cc1 (configuration not stated)	10µM	u	4.6µM	-95	n	12µM
CCN(CC)S(=O)(=O)c1cccc(C(=O)N/N=C(\C)c2cccs2)c1	3.55µM	u	n	n	n	n
COc1cc(/C=N/NC(=S)NCCc2ccccc2)cc(OC)c1OC	13µM	u	16µM	n	n	26µM
Nc1c(C(=O)Nc2ccc3c(c2)OCCO3)nnn1Cc1ccc(Br)cc1	x	x	n	n	n	n
CNC(=O)CSc1nc2c(c(C(F)(F)F)c1C#N)CCCC2	x	x	x	x	n	x
O=C1C=CC(=O)c2c(O)c(Cl)c(Cl)c(O)c21	u	n	2.1µM	x	x	u
COc1ccccc1N(C)S(=O)(=O)c1ccc(C(=O)N2CCCC(C(F)(F)F)C2)cc1 (configuration not stated)	x	x	18µM	n	n	u
CC1=C(C(=O)N(C(C)C)C(C)C)CC(CC(=O)NCCCCc2ccccc2)C(=O)N1Cc1ccc(C(C)(C)C)cc1 (configuration not stated)	x	x	21µM	n	n	23µM
Cc1cccc(C(=O)Nc2cccc(C(=O)NC3CCCC3)c2)c1	n	n	u	u	n	u
O=C(C1CN(C(=O)c2cccc(Cl)c2Cl)c2ccccc2O1)N1CCOCC1 (configuration not stated)	x	x	x	x	n	x
CCC(C)NC(=O)Cn1c(=O)c2c(C(=O)OC)cc(C)nc2n(-c2ccccc2)c1=O (configuration not stated)	x	x	x	x	n	x
CCCCN1C(=O)C(CC(=O)NCCCCc2ccccc2)CC(C(=O)N2CCOCC2)=C1C (configuration not stated)	x	x	n	n	n	n
Cc1ccc(C2Cc3cc(O)c(O)cc3CN2)cc1 (configuration not stated)	x	x	16.4µM	n	n	14.6µM
O=C(c1cncn1-c1ccc(F)cc1)N1CCN(CCN2CCCC2)CC1	x	x	x	x	n	x
CCc1c(C)nc2ncnn2c1N1CCN(S(=O)(=O)c2ccc(OC)cc2)CC1	n	n	5.8µM	n	n	3.66µM
CCc1ccc(NS(=O)(=O)c2cc(-c3ccno3)oc2C)cc1	x	x	x	x	n	x
CSc1ccc(CCNC(=O)c2c(C)oc3ncn(C)c(=O)c23)cc1	x	x	18.4µM	x	n	u
CCOc1ccc(C(O)(c2ccccc2)C(CN2CCCC2)c2ccccc2)cc1 (configuration not stated)	n	n	7.3µM	-61	n	u
O=C1C(Cl)=C(Nc2ccc(O)cc2)C(=O)c2ccccc21	u	u	u	-104.7	n	20.6µM
COc1ccccc1N(CN1CCCC1=O)C(=O)c1c(F)cccc1Cl	n[0.365 µM]	x	10.3µM	n	n	20.6µM
CCOC(=O)C1=C(Nc2ccccc2)O/C(=C\c2ccc(OC(F)F)cc2OC(F)F)C1=O	x	x	x	x	n	x
CC(=O)N1CCC2(CC1)Oc1ccc(Br)cc1C1CC(c3ccncc3)=NN12 (configuration not stated)	x	x	x	x	n	x
